In the library only some 6.6% were active in any assay of this set; here they are far more common.
HepG2 tox = kills HepG2 cells in TGF-b inhibitor counter-screen | HepG2 CAGA-GFP viability, ATP luminescence, 18 h | Potency, µM (top dose mostly 46.1 µM), without a hit: at the top dose activity change, negative = cytotoxicity, actives largely listed as cytotoxic | 410,000 compounds, 0.76% hits
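HepG2 CAGA-GFP cells (1000/well, DMEM with 1% FBS) received compound, then TGF-beta at 500 pg/mL final, and were incubated 18 hours at 37 degrees C. Viability was read by CellTiter-Glo luminescence. Media-only wells were set as complete cell-killing and DMSO as no toxicity.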
TGFb inhibitor = inhibitors of TGF-b signaling. HepG2 CAGA-GFP TGF-b/SMAD3 reporter, GFP fluorescence, 18 h; TGF-beta stimulated, 500 pg/mL final. Potency, µM (highest dose often 46.1 µM), without a hit: at the highest dose activity, negative = inhibition, most hits filed as inhibitors. 410,000 compounds, 1.2% hits. AID 588855; further: on the % scale 0 is the no-effect control and ±100 the full control effect; nearly all actives have a fitted effect of over 65% in size
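Per well, imaged GFP fluorescence of HEPG2 CAGA-GFP cells gives the signal; cells get compound, then TGF-beta (500 pg/mL final), 18 h at 37 degrees C; %Activity versus -TGF-beta and +DMSO controls.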
KB-V1 cytotox = KB-V1 MDR subline cytotoxicity | KB-V1 MDR cells viability, CellTiter-Glo, 72 h | Potency, µM (top dose mostly 46.1 µM), most hits filed as cytotoxic | 400,000 compounds, 3.4% hits | AID 1347076; further: on the % scale 0 is the no-effect control and ±100 the full control effect; nearly all actives have a fitted effect of over 60% in size
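Luminescent ATP read-out (CellTiter-Glo, 10 min) measures survival of drug-selected KB-V1 MDR cells after 72 h, 37 degrees C compound exposure. Medium: phenol-red-free DMEM, 10% FBS. Values from fitted concentration-response curves.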
HT1080NT lethal = kills 2HG-producing HT-1080-NT fibrosarcoma cells; Potency, µM (top dose mostly 46.1 µM), without a hit: at the highest dose activity, negative = less viability, most hits filed as cytotoxic; HT-1080-NT fibrosarcoma viability, CellTiter-Glo ATP luminescence, 48 h; 360,000 compounds, 1.6% hits;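 further: NT is the 2HG producing partner of a matched IDH1 knockdown line; 0% = DMSO-treated cells and -100% = media-only wells without cells; nearly all actives have a fitted effect of over 55% in size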
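Toxicity toward the 2HG-producing NT line was scored as %Activity, normalised to DMSO and no-cell wells, from CellTiter-Glo luminescence after 48 hours' treatment.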
KB-3-1 cytotox = kills parental KB-3-1 adenocarcinoma cells. KB-3-1 viability, CellTiter-Glo ATP luminescence, 72 h. AID 1347075. 400,000 compounds, 1.4% hits. Potency, µM (doses to about 46.1 µM), usual class: cytotoxic; further: on the % scale 0 is the no-effect control and ±100 the full control effect; nearly all actives have a fitted effect of over 60% in size
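Parental KB-3-1 adenocarcinoma cells in phenol-red-free DMEM with 10% FBS were pin-treated with compounds at several concentrations, incubated 72 h at 37 °C, and viability read by CellTiter-Glo luminescence; concentration-effect curves were fitted after normalization.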
HT1080 IDH1KD tx = kills HT-1080 cells with IDH1 knockdown; HT-1080 IDH1 knockdown viability, ATP luminescence, 48 h; Potency, µM (series often up to 46.1 µM), without a hit: at the top dose activity, negative = toxicity, actives largely listed as cytotoxic; 360,000 compounds, 2% hits;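 further: 0% = DMSO wells and -100% = cell-free medium wells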
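Cytotoxicity counter-line: IDH1KD HT-1080, 48 h, CellTiter-Glo. Curves classed by r2, magnitude and activity.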
Starred values were filed as active, the others as inactive; i = inactive; u = inconclusive; x = no result given. The call rests on the fitted dose curve; in most records, active means well fitted curve in the direction sought with a large enough effect; inconclusive means small, poorly fitted or top-dose-only effect, or another doubt; inactive means no such curve, though single readings can be large; an effect the other way counts as inactive or inconclusive. Potency means the concentration at half of the fitted maximal effect.

SMILES	HepG2 tox	TGFb inhibitor	KB-V1 cytotox	HT1080NT lethal	KB-3-1 cytotox	HT1080 IDH1KD tx
O=C1CCCc2cc3c(cc21)CC1(C3)Cc2cc3c(cc2C1)C(=O)CCC3	-16.5%	u	i	u	6.51µM*	u
COc1cc(Cl)c(C)cc1NC(=O)C1CCCN(c2ncnc3onc(-c4ccc(F)cc4)c23)C1 (stereo not given)	-5.9%	u	u	x	i	x
COc1ccc(-c2cn3cc(C)ccc3n2)cc1OC	-39.9%	-18.8%	6.51µM*	-9.3%	i	-8.6%
CCc1ccc(CNC(=O)C2CCCN(c3nn4cc(-c5ccc(F)cc5)nc4s3)C2)cc1 (stereo not given)	-2.8%	0.0%	i	x	i	x
Cc1ccc2nc(NC(=O)c3ccc(OCC4CCCO4)cc3)sc2c1 (stereo not given)	-18.5%	-4.7%	u	-22.7%	u	7.31µM*
COc1cc(/C=C(/NC(=O)c2ccccc2)C(=O)Nc2ccccc2)c([N+](=O)[O-])cc1OC	-2.0%	-0.9%	16.4µM*	5.2%	i	6.1%
CCN(CC(=O)Nc1ccc(C(C)=O)cc1)CC(=O)Nc1ccc2c(c1)OCCO2	-18.4%	-4.0%	i	8.3%	i	8.5%
CCOc1ccc(NC(=O)Cn2cc(C(=O)c3ccc(OCC)cc3)c(=O)c3cc4c(cc32)OCCO4)cc1	0.4%	-8.3%	i	x	i	x
CCC(=O)NCc1cc(-c2nn(C)c(=O)c3ccccc23)ccc1C	-6.6%	17.3%	u	14.9%	i	8.0%
O=C(CSc1nnc(-c2ccc(F)cc2)c2ccccc12)Nc1cccc(Cl)c1	-16.3%	-19.1%	u	-2.3%	i	-11.7%
CCOC(=O)C1CCN(C(=O)COC(=O)c2ccc([N+](=O)[O-])o2)CC1	12.6µM*	17.8µM*	i	5.5%	i	-2.5%
CCN(C)c1ccc(/C=N\n2nnnc2N)cc1	3.0%	1.0%	2.59µM*	u	5.17µM*	5.17µM*
FC(F)(F)c1ccncc1-c1nnnn1-c1ccc(Cl)cc1	-29.5%	-5.2%	i	5.1%	i	0.7%
O=C(CN1c2cccc3cccc(c23)S1(=O)=O)N1CCN(c2ccccc2)CC1	-23.7%	-28.2%	9.2µM*	-1.9%	i	-27.5%
CCC(=O)NC(c1cccs1)c1ccc2cccnc2c1O (stereo not given)	0.8%	1µM*	u	u	i	u
O=S(=O)(c1ccc2c(c1)CCC2)N1CCN(c2nc(-c3ccccc3)nc3ccccc23)CC1	5.8%	-7.1%	i	x	i	x
CCOC(=O)c1ccc(NC(=O)CN(c2ccc(C)cc2)S(=O)(=O)c2ccc(OC)cc2)cc1	-42.8%	-28.1%	i	x	i	x
CCOC(=O)c1nnn(-c2ccc([N+](=O)[O-])cc2[N+](=O)[O-])c1C	15.8µM*	10µM*	i	u	23.1µM*	u
C=CCn1c(SCC(C)=O)nnc1-c1cc(-c2ccccc2)sc1N	-5.7%	-22.4%	18.4µM*	-1.6%	i	-1.5%
NC1CCc2ccc([N+](=O)[O-])cc21 (stereo not given)	-7.2%	-3.1%	i	x	i	x
CCOC(=O)c1cnc2ccccc2c1Nc1cccc(OC)c1	-10.8%	-13.5%	u	x	i	x
Cc1ccc(NC(=O)C2CCCN(S(=O)(=O)c3cccs3)C2)c(C)c1 (stereo not given)	1.5%	0.0%	x	x	x	x
O=C(N/N=C/c1ccc([N+](=O)[O-])o1)c1ccccc1-n1cccc1	-62.3%	10µM*	u	u	u	u

Assay outcomes deposited in PubChem by National Center for Advancing Translational Sciences (NCATS).
